The list is not random: actives were taken first. Their share in the collection is about 3%.
CHT allo act: allosteric activators of human choline transporter CHT. CHT-expressing cells, membrane potential dye, choline EC20; active compounds read high; LV-AA mutant CHT in HEK293 cells. B-score at 10 µM. hit rate 0.49% among 310,000;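 active = initial fluorescence not abnormally high and integrated response B-score, plate-corrected, over 3 SD above library mean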
Target sequence (Q9GZV3 whole entry, looked up): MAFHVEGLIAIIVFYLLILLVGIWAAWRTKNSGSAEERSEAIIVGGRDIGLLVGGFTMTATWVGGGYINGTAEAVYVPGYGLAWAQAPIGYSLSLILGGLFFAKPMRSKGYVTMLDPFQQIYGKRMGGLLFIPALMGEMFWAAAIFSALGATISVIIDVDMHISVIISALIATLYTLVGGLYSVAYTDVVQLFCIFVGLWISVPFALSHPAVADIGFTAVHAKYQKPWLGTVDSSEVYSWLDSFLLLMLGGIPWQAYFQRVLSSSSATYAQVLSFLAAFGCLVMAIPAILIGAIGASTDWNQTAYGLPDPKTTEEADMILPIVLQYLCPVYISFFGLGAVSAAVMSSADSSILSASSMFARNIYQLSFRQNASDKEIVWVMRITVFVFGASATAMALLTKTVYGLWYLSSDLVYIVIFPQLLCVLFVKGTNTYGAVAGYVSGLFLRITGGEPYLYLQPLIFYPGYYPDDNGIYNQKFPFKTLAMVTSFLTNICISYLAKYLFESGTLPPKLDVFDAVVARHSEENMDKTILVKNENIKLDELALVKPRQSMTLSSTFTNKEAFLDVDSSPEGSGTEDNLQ
A1 inh: inhibitors of the anti-apoptotic protein A1, read as caspase activation. hit rate 0.066% among 330,000. MEF A1-2A-BIM cells, Caspase-Glo 3/7 luminescence, 3 h; percent of clofoctol response, vehicle zero. caspase activation, % (test concentration not listed);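 active = over half of replicate activation scores above 10%, or exactly half above 10 with the replicate mean above 10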
NALP3 yeast inh: blocks the NALP3 inflammasome reconstituted in yeast. Yeast reconstituted NLRP3/ASC/caspase-1, beta-gal luminescence, 24 h. inhibition, % at 10 µM. hit rate 0.39% among 330,000. AID 2825;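 active = inhibition of 50% or more; inactive = inhibition below 50%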;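 also: plate controls were induced DMSO wells for no effect and uninduced yeast grown without galactose for full effect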
CHT inh: human CHT choline transport inhibition; Q9GZV3; CHT-expressing cells, membrane potential dye, choline response; active compounds read low; B-score at 10 µM; hit rate 0.86% among 310,000; AID 488975;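 active = B-score over 3 SD under the library average, and starting fluorescence ratio not unusually high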;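 also: choline stimulus applied at its EC90 after an EC20 pre-addition; B-score computed on integrated fluorescence ratio after choline addition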
SUMO Mot1 rescue: SUMOylation pathway inhibition by Mot1-301 growth rescue | S. cerevisiae Mot1-301 growth rescue, ATP luminescence, 38.5C; percent above DMSO median, 100 means doubled | hit rate 1% among 320,000 | growth rescue, % at 18.8 µM | AID 2716;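 active = every valid replicate shows activation above 250% relative to neutral control wells; inactive = the rest, any valid replicate at or below 250%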;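 also: OY570 slx delta 5 strain wells were the positive control but not used for scaling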
NALP1 yeast inh: inhibitors of NALP1 inflammasome in yeast; S. cerevisiae NALP1/ASC/caspase-1 growth, X-gal OD620, 72 h; inhibition, % at 10 µM; hit rate 0.61% among 280,000; AID 2071; in the data active = inhibition mostly above about 24%, no sharp cut-off; inactive = mostly below about 32%
Mot1 SUMO dose: inhibits SUMO pathway, affecting Mot1-301 yeast growth; growth activity, percent, % at 42 µM; S. cerevisiae Mot1-301 galactose growth, ATP luminescence, 24 h; -100 = growth of slx-deleted rescue strain; shares compounds with SUMO Mot1 rescue; 2,300 tested, under 10 active; AID 493004;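 active = Signal drops as the depositor expects, and the fitted half-maximal dose is no more than ten times the top valid tested dose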;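 also: more negative values mean stronger growth rescue toward the control strain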
Active calls of the source: *; i = inactive; ? = inconclusive; / = not tested or not shown; + = active, no number.

SMILES	CHT allo act	A1 inh	NALP3 yeast inh	CHT inh	SUMO Mot1 rescue	NALP1 yeast inh	Mot1 SUMO dose
Cc1cc2nc3ccc(=[N+](C)C)cc-3sc2cc1N	/	/	/	/	/	11.6	/
O=C(NNc1cc(Cl)cc(Cl)c1)C1CCC1	i	-0.7	13.4	i	51.1	4.8	/
Cc1ccc(C(=O)N/C(=C/c2ccccc2)C(=O)NCC2CCCO2)cc1 (centres undefined)	i	0.9	1.1	i	399.3*	2.0	-0.2
Cc1nn(C)cc1S(=O)(=O)Nc1cccc(Cl)c1	i	0.4	7.1	i	17.9	1.3	/
COc1ccccc1NC(=O)CCN1C(=O)C2C3CCC(C3)C2C1=O (centres undefined)	i	0.2	10.8	i	-5.1	0.5	/
Cc1ccc(S(=O)(=O)N2CCOCC2)cc1NC(=O)COC(=O)CNC(=O)c1ccccc1	i	-0.9	7.4	i	531.6*	7.8	0.4
CC(c1ccccc1)N(C)C(=O)CSc1nnc(C2CC2)n1C1CC1 (centres undefined)	/	-0.4	-1.6	/	-7.3	/	/
CCOC(=O)/C=C1\SC(C)C(=O)N1CC(=O)N(CCC#N)c1ccccc1 (centres undefined)	/	0.5	13.4	/	6.7	/	/
C/C(=N\NC(=O)c1cccc(N/N=C(\C)c2ccc([N+](=O)[O-])cc2)c1)c1ccc([N+](=O)[O-])cc1	i	-0.1	16.5	i	540.4*	/	0.9
CC1(C)C2CC=C(/C=N/NC(=S)Nc3cccnc3)C1C2 (centres undefined)	i	1.4	23.6	i	744.5*	-13.6	0.0
CCC(C)[C@H](N)c1nnc(SCC(=O)Nc2cccc(Cl)c2)o1 (some centres undefined)	i	-1.2	4.3	i	557.6*	2.5	-0.5
CCc1ccc2c(c1)C(c1ccc([N+](=O)[O-])cc1)=NNC(c1ccc(C)cc1)=N2	i	0.8	-3.3	i	406.8*	25.4	0.2
O=c1cc(CSc2nnc(Nc3ccccc3)s2)nc2sccn12	i	?	-0.7	i	4.9	2.7	/
COc1ccc(-c2ccc3c(c2)S(=O)(=O)c2cccc(C(=O)N4CCN(c5c(Cl)cncc5Cl)CC4)c2C3=O)cc1OC	/	2.7	7.3	/	-8.3	/	/
COc1ccc(CNC(=S)Nc2ccc3nc(N4CCOCC4)cc(C)c3c2)cc1	i	-0.7	26.1	i	240.9	-6.5	/
COc1ccc(-n2nc(C(=O)NCc3ccco3)c3c4ccccc4n(C)c3c2=O)cc1	i	2.6	-8.6	i	-15.1	32.0	/
CCOC(=O)c1cc2sc(C)cc2n1CC(=O)Nc1ccc2c(c1)OCCO2	i	0.0	16.5	i	784.4*	-9.7	0.1
COc1ccccc1NS(=O)(=O)c1cc(Cl)ccc1OC	i	0.9	1.7	i	442.4*	14.5	0.9
Nc1nc2ccccc2n1CCOc1ccc(Cl)cc1	i	0.0	23.9	i	-23.2	4.6	/
CCOc1ccc(NS(=O)(=O)c2ccc(C(=O)NCc3cccnc3)cc2)cc1	i	?	11.2	i	448.9*	/	0.5
CC1CN(S(=O)(=O)c2cccc(C(=O)N=c3sccn3C)c2)CC(C)O1 (centres undefined)	i	-1.4	8.0	i	396.4*	/	-0.7
O=C(Nc1ccccc1N1CCOCC1)c1cc(Br)c(Br)s1	i	-0.3	13.2	i	759.6*	14.6	-1.0
CCS(=O)(=O)N1CCC(C(=O)NCCCN2CCN(c3ccccc3F)CC2)CC1	i	1.1	4.1	i	481.4*	11.8	0.6
COc1cccc(CNC(=O)CSCc2cnn(-c3ccccc3)c2-n2cccc2)c1	i	-1.0	19.2	i	-20.6	10.6	/
CCOc1ccc(NS(=O)(=O)c2ccc(C(=O)N3CCCC(C)C3)cc2)cc1 (centres undefined)	i	0.5	-6.9	i	12.4	/	/
CC(C)(C)c1ccc(C(=O)NCCC(=O)N2CCN(c3ncccn3)CC2)cc1	i	-0.1	-10.3	i	552.5*	6.2	0.3
Cc1ccc(-n2nnnc2CNC(=O)c2ccc(Br)o2)cc1C	i	0.7	2.9	i	-5.7	3.9	/
COc1ccc(S(=O)(=O)N2CCCC2CNC(=O)C(=O)NCc2ccccn2)cc1 (centres undefined)	i	0.6	10.2	i	439.8*	/	0.2
